Source: PubChem BioAssay (NCI)
About 83,000 compounds went through this panel and 20% of them were active in at least one assay; those are over-represented in the sample as a whole.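 Negative percent growth values reflect cell death: -40 means 40% of the cells present at the start died, and -100 means all died.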 Values without a mark were called inactive. Calls of active or inactive are those of the source. Rule for the calls: active = growth percent below 10; inactive = the rest.

Key:
Test in all cases: NCI-60 one-dose screen, 48 h (100 = growth as untreated, 0 = no growth, -100 = all killed)
SK-MEL-2 melanoma = details: 10 µM
EKVX NSCLC = details: 10 µM
SN12C renal = details: 10 µM
TK-10 renal = details: 10 µM unless noted
ACHN renal = details: 10 µM
CAKI-1 renal = details: 10 µM
A498 renal = details: 10 µM
CCRF-CEM leukemia = details: 10 µM
MOLT-4 leukemia = details: 10 µM
UO-31 renal = details: 10 µM

| SMILES | growth (SK-MEL-2 melanoma) | growth (EKVX NSCLC) | growth (SN12C renal) | growth (TK-10 renal) | growth (ACHN renal) | growth (CAKI-1 renal) | growth (A498 renal) | growth (CCRF-CEM leukemia) [%] | growth (MOLT-4 leukemia) | growth (UO-31 renal) [%] |
| --- | --- | --- | --- | --- | --- | --- | --- | --- | --- | --- |
| Oc1ccccc1O | 90.1% | 109% | 83.8% | 80.8% | 92.4% | 93.9% | 87.9% | 27.1 | 74.4% | – |
| CCNCCCCNCCCCNCCCCNCCCCNCC | 97.1% | 76.2% | 115% | 63.6% | 80.4% | 77.7% | 129% | 128 | 151% | – |
| CCN=c1cc2sc3cc(NCC)c(C)cc3nc-2cc1C | 26.5% | -7.52% (active) | -83.1% (active) | – | 53% | -56% (active) | 47.7% | 14 | 8.77% (active) | 40.5 |
| OCC1OC(OC2C(O)C(CO)OC2(CO)OC2OC(CO)C(O)C(O)C2O)C(O)C(O)C1O (stereo not given) | 106% | 103% | 103% | 106% | 113% | 115% | 94.6% | 88.6 | 126% | – |
| CCC(C#N)(CC)c1ccccc1 | 105% | 105% | 98% | 108% | 103% | 113% | 111% | 102 | 107% | – |
| CCOC(=O)c1cc(/C=C/c2cccc(Cl)c2)on1 | 113% | 75.4% | 86.2% | 111% | 90.9% | 91.3% | 110% | 67 | 99.9% | – |
| CC(=O)NC(N)=S | 111% | 118% | 104% | 100% | 104% | 100% | 112% | 86.7 | 77.4% | – |
| CC(=O)Cc1cc(-c2cc(CC(C)=O)[nH]n2)n[nH]1 | 111% | 89.8% | 94.2% | 92.4% | 95.1% | 87.7% | 99.3% | 101 | 114% | – |
| O=C(Cc1nc2ccc([N+](=O)[O-])cc2nc1CC(=O)c1cccnc1)c1cccnc1 | 113% | 63.2% | 56.2% | 75.5% | 54.1% | 81.5% | 86.9% | 48.7 | 80.8% | – |
| Cc1ccc(C)n1-c1ccsc1C(=O)NNC(=O)CCl | 91.2% | 81.2% | 92.2% | 105% | 98.5% | 84.8% | 104% | 61 | 92.9% | – |
| CC(C)C1CCCCC1O (stereo not given) | 107% | 81.9% | 102% | 110% | 93.5% | 101% | 97.2% | 99.3 | 148% | – |
| OCCN(CCO)C(=S)S | 121% | 96.3% | 102% | 110% | 109% | 93.1% | 114% | 104 | 121% | – |
| CC(O)COc1ccc(-c2ccccc2)cc1 (stereo not given) | 108% | 93.6% | 101% | 106% | 103% | 91.9% | 78.7% | 95.4 | 121% | – |
| CCCC(=O)c1cc(C)ccc1OC | 103% | 117% | 94.5% | 104% | 103% | 104% | 119% | 96.5 | – | – |
| Cc1cc2nc(CC(=O)c3cccc([N+](=O)[O-])c3)c(=O)[nH]c2cc1C | 95.4% | 59.9% | 86.5% | 115% | 87.3% | 76.5% | 127% | 76.3 | 83.4% | – |
| OCCN1CCOCC1 | 107% | 116% | 97.5% | 106% | 101% | 132% | 106% | 108 | 104% | – |
| OCC(O)C(O)C(O)C(O)/C=N/O (stereo not given) | 107% | 105% | 106% | – | 112% | 104% | 102% | 81.6 | 82.7% | 98.4 |
| c1csc(-c2cc(-c3cc(-c4cccs4)[nH]n3)n[nH]2)c1 | 132% | 64.8% | 97.4% | 162% | 92.7% | 79.6% | 139% | 66.1 | 97.7% | – |
| COc1ccccc1C1OC2=Nc3cc(C)c(C)cc3NC2C1=O (stereo not given) | 105% | 83.9% | 81.2% | 55.1% | 16.5% | 60.3% | – | 86.8 | 97.8% | – |
| CN(C)CCC(=O)c1ccc(O)cc1 | 107% | 107% | – | 106% | 114% | 97.1% | 99.4% | 109 | 113% | 87.2 |
| Nc1ncnc2[nH]ncc12 | -14.1% (active) | 30.4% | 14% | 1.19% (active) | 8.29% (active) | -9.29% (active) | 8.78% (active) | 13.1 | 25.9% | – |
| CC1(C)S(=O)(=O)OCCOS1(=O)=O | 115% | 94.8% | 101% | 93.2% | 106% | 93.9% | 101% | 78.8 | 102% | – |
| CCCCCCCCCCC(C)Br (stereo not given) | 104% | – | 103% | 107% | 102% | 98.6% | 108% | 95.3 | 95.3% | 91.9 |
| CC(C)NC(=O)OCc1c(COC(=O)NC(C)C)c(-c2ccc(Cl)c(Cl)c2)n2c1SCC2 | 37.8% | 62.4% | 36.4% | 6.38% (active) | 18.1% | -11.5% (active) | – | 24.9 | 17.1% | – |
| CC1(C(N)=O)CCC(C(=O)O)C1(C)C (stereo not given) | 104% | – | 89.1% | 97.7% | 102% | 99% | 106% | 104 | 123% | 85.9 |
| CC(C)=NNC(N)=S | 112% | – | 74.4% | 113% | 88.3% | 83.3% | 97.8% | 44.2 | 60.4% | 79.3 |
| CSc1[nH]c(=O)ncc1F | 117% | 101% | 101% | 109% | 95% | 91.5% | 101% | 91.2 | 117% | – |
